Peg3 prom inh: Peg3 promoter-driven luciferase inhibitors, primary screen, cell-based, HeLa, luciferase luminescence; 360,000 tested, 1.7% active; HeLa PEG-Prom luciferase reporter, overnight; inhibition, % at 20 µM;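 active = inhibition of at least 50% at 20 µM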
HIF-2a block: HIF-2a reporter inhibitors, primary screen, luminescence, 786-0 RCC cells; 360,000 tested, 0.72% active; inhibition, % at 18.8 µM; 786-0 RCC cells HIF-2a reporter, luciferase luminescence, overnight;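 active = inhibition of the luminescence signal of 40% or more relative to plate controls, in a single-dose primary screen at 18.75 µM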
MITF TRPM1 inh: inhibitors of MITF-dependent TRPM1 promoter reporter, primary screen, cell-based, SK-MEL-5, single point, luciferase | SK-MEL-5 TRPM1 promoter luciferase, 24 h | inhibition, % at 12.5 µM | 330,000 tested, 0.83% active;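 active = mean inhibition across replicates of 60% or more, whatever share of single replicates reaches that level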
EBV LMP1 NFkB: EBV LMP1-driven NF-kappaB luciferase reporter inhibitors, primary screen, cell-based, luminescence, single point; LMP1-induced NF-kappaB luciferase reporter cells; 350,000 tested, 0.69% active; inhibition, % at 12.5 µM; AID 504558, 2011; in the data active = inhibition above about 41%;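 also: 0% = neutral control wells and 100% = reference inhibitor control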
Shn3 3UTR inh: reduction of Shn3 3'UTR firefly luciferase signal, primary screen, Schnurri-3 inhibitor project, cell-based, Clone20 osteoblasts, set 2; Clone20 osteoblast Shn3 3'UTR firefly luciferase, 24 h; inhibition, % at 12.5 µM; 360,000 tested, 0.52% active; AID 588674, 2011;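 active = mean inhibition of at least 75% with every replicate also reaching 75%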;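 also: 0% = median of neutral control wells and 100% = pilot-screen positive control compound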
PAX8 reporter: inhibitors of PAX8-driven TPO luciferase reporter, primary screen, RMG-I cells, single concentration; SteadyGlo, 24 h; inhibition, % at 12.6 µM; 360,000 tested, 1.2% active; AID 652154, 2013;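 active = mean replicate inhibition at least 60% with every replicate also reaching 60%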;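 also: luciferase light reporting Pax8 driven TPO promoter activity; plate controls were median of neutral control wells for no effect and mitoxantrone controls for full effect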
Mdm2 MdmX conf: retested Mdm2-MdmX interaction blockers, confirmation, cell-based, luminescence, single concentration, set 2; shares compounds with HIF-2a block; SaOS-2 split-luciferase Mdm2/MdmX complementation; inhibition, % at 8 µM; 740 tested, 99% active; AID 504601, 2011;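 active = mean inhibition of the luminescence signal across two replicates at or above 26 percent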
HIF-2a conf: HIF-2a reporter inhibitor retest, confirmation, luminescence, 786-0 RCC cells. shares compounds with HIF-2a block. 1,800 tested, 56% active. inhibition, % at 18.8 µM. AID 651580, 2012. HIF-2a luciferase reporter luminescence, overnight;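 active = mean inhibition across four replicates of at least 40 percent at the single tested concentration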
HIF-1a counter: HIF-1a luciferase reporter signal reduction – MiaPaCa-2 cells, single concentration, counter-screen for HIF-2a inhibitor project, confirmation; shares compounds with HIF-2a block; MiaPaCa-2 HIF-1a luciferase reporter, desferoxamine, overnight; inhibition, % at 18.8 µM; 1,800 tested, 72% active; AID 651589, 2012;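 active = mean inhibition of the reporter signal across four replicates at the single tested dose of 50% or more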
Starred values were filed as active, the others as inactive; · = not tested or not shown. In the library only some 2.8% were active in any assay of this set; here they are far more common.

SMILES | Peg3 prom inh | HIF-2a block | MITF TRPM1 inh | EBV LMP1 NFkB | Shn3 3UTR inh | PAX8 reporter | HIF-2a conf | HIF-1a counter | others
Nc1ncc([N+](=O)[O-])c(N2CCCCCC2)n1 | 13.7 | 7.7 | -3.6 | 22.4 | 13.5 | -39.5 | · | · | Mdm2 MdmX conf=84.2*
O=C(C(=Cc1ccc(F)cc1)C(=O)c1ccccc1)c1ccccc1 | 99.6* | 84.8* | · | · | 0.4 | -220.6 | 43.3* | 102.3*
COC(=O)c1c(NC(=O)Cc2ccccc2)sc2c1CC(C)(C)NC2(C)C | 6.7 | 7.0 | -3.9 | 1.3 | -13.9 | -1.2 | · | ·
C[C@H]1CN([C@@H](C)CO)C(=O)c2cccc(NC(=O)Nc3ccc(C(F)(F)F)cc3)c2O[C@H]1CN(C)S(=O)(=O)c1ccc(F)cc1 | · | · | · | · | · | -2.7 | · | ·
Cc1ccc(S(=O)(=O)N(C)C[C@@H]2OCCCC[C@H](C)Oc3ccc(N(C)C)cc3C(=O)N([C@@H](C)CO)C[C@H]2C)cc1 | · | · | · | · | · | 53.5 | · | ·
CCc1nc(Nc2ccncc2)c2oc3ccccc3c2n1 | 33.5 | 47.4* | 3.4 | -27.6 | -9.5 | · | 25.8 | 81.9*
Cn1cc(C(C[N+](=O)[O-])c2ccccc2)c2ccccc21 (stereo not given) | 26.8 | 95.7* | 15.8 | -7.8 | 11.8 | 37.4 | 4.5 | 28.8
O=C(Nc1ccc2nc3n(c(=O)c2c1)CCCC3)c1cc([N+](=O)[O-])ccc1F | 111.0* | 47.8* | 81.1* | 1.9 | 91.3* | · | 24.9 | 105.0* | Mdm2 MdmX conf=103.0*
Cc1nnc(NC(=O)c2nc(S(=O)(=O)Cc3ccccc3C)ncc2Cl)s1 | 105.7* | 91.4* | 79.6* | 81.1* | 96.4* | 23.5 | 10.4 | 104.5* | Mdm2 MdmX conf=103.0*
Cc1ccc(S(=O)(=O)N2c3ccccc3OCC2c2ccccc2)cc1 (stereo not given) | 33.8 | 11.1 | 7.3 | 2.2 | 76.3 | · | · | ·
COc1ccc(Br)cc1/C=C/C(=O)Nc1ccc2ccccc2c1 | -61.6 | -89.5 | -10.3 | -10.7 | -39.8 | -26.5 | · | ·
CCCN1[C@@H]2Cn3c(ccc(-c4cccnc4)c3=O)[C@H]1[C@@H](C(=O)NC1CCC1)[C@@H]2CO | · | · | · | · | · | -11.1 | · | ·
CC(C)n1c(/C=C/[C@@H](O)C[C@@H](O)CC(=O)O)c(-c2ccc(F)cc2)c2ccccc21 | 27.7 | 39.0* | -38.2 | -59.0 | 84.8 | 11.3 | 20.1 | -38.7
C[C@H]1CN([C@@H](C)CO)C(=O)Cc2cc(NC(=O)CCC(F)(F)F)ccc2O[C@@H]1CN(C)S(=O)(=O)c1cn(C)cn1 | · | · | · | · | · | -7.7 | · | ·
N#C/C(=C\c1ccc([N+](=O)[O-])o1)c1nc2ccccc2[nH]1 | · | · | · | · | · | 32.3 | · | · | Mdm2 MdmX conf=102.7*
C[C@@H]1CN([C@H](C)CO)C(=O)c2cc(NS(=O)(=O)c3ccccc3)ccc2O[C@@H](C)CCCCO[C@@H]1CN(C)Cc1ccc2c(c1)OCO2 | · | · | · | · | · | 21.8 | · | ·
Cn1nnnc1Sc1ncnc2scc(-c3cccs3)c12 | · | · | 88.3* | 53.3* | 28.3 | · | · | · | Mdm2 MdmX conf=102.7*
Cc1cc(C)n(S(=O)(=O)/C=C/c2ccccc2)n1 | 18.9 | 23.4 | 8.2 | -26.6 | 7.7 | · | · | · | Mdm2 MdmX conf=93.2*
CCc1ccc(NC(=O)COc2ccc(/C=C(/C#N)c3nc4ccccc4[nH]3)cc2OC)cc1 | 57.2* | -0.5 | -1.3 | -1.2 | -13.8 | -15.4 | · | · | Mdm2 MdmX conf=89.0*
C[C@H]1CN([C@@H](C)CO)C(=O)c2cc(NC(=O)C3CC3)ccc2O[C@H]1CN(C)C(=O)Nc1ccccc1 | · | · | · | · | · | -10.9 | · | ·
Nc1c(C(=O)N2CCOCC2)sc2nc3c(cc12)CCCC3 | 36.3 | 46.4* | 55.3 | 56.5* | 47.1 | 70.6* | 46.9* | 32.3
O=[N+]([O-])C1C(c2ccccc2)C12c1ccccc1-c1ccccc12 (stereo not given) | 53.3* | 49.1* | · | -4.2 | 29.0 | · | 42.6* | -10.7
C[C@@H]1CCCCO[C@H](CN(C)CC2CCCCC2)[C@@H](C)CN([C@H](C)CO)C(=O)c2cc(NS(=O)(=O)c3ccc(Cl)cc3)ccc2O1 | · | · | · | · | · | -12.2 | · | ·
COc1ccc(-n2c(C)c([N+](=O)[O-])c3ccc(O)c(CN(C)C)c32)cc1 | 32.8 | 14.5 | -12.8 | 69.8* | 4.3 | · | · | · | Mdm2 MdmX conf=94.2*
C[C@@H]1CN([C@@H](C)CO)C(=O)c2cc(NC(=O)Nc3ccc(F)cc3)ccc2O[C@@H]1CN(C)C(=O)NC1CCCCC1 | · | · | · | · | · | -1.1 | · | ·
SMILES | Peg3 prom inh | HIF-2a block | MITF TRPM1 inh | EBV LMP1 NFkB | Shn3 3UTR inh | PAX8 reporter | HIF-2a conf | HIF-1a counter | others
Cc1ccc(S(=O)(=O)N(C)C[C@@H]2OCCCC[C@H](C)Oc3ccc(NC(=O)Nc4ccc(F)cc4)cc3C(=O)N([C@@H](C)CO)C[C@H]2C)cc1 | · | · | · | · | · | 6.6 | · | ·
COc1cccc(C(=O)NNC(=O)Cc2ccc(Cl)cc2)c1 | 10.7 | 11.3 | -1.9 | 1.9 | -12.8 | 16.2 | · | ·
CCCN1[C@@H]2c3ccc(-c4ccccc4OC)c(=O)n3C[C@@H]2[C@@H](CO)[C@@H]1C(=O)OC | · | · | · | · | · | 8.7 | · | ·
O=CC1=C(c2ccccc2)Oc2ccccc2O1 | 97.9* | 45.6* | 12.3 | 4.4 | 3.6 | 35.5 | 12.1 | 106.9*
O=C(CCc1ccccc1)N1CCN(C(=O)CCc2ccccc2)CC1 | 18.5 | 5.1 | 3.7 | 8.5 | -0.3 | · | · | ·
O=C(O)c1cc(N/N=C/c2ccc3c(c2)OCCO3)ccc1Cl | -24.5 | 61.6* | 82.4* | 45.3* | 15.9 | 30.5 | 79.9* | -53.2
CCOC(=O)C(=Cc1cc(=O)c(OC)co1)C(=O)OCC | 105.6* | 93.7* | 98.1* | 23.4 | 20.4 | 22.4 | 99.5* | 105.8*
CCOC(=O)c1c(C)nn(-c2ccc(NC(=O)c3cccs3)cc2)c1C | 19.2 | -46.1 | -2.3 | 1.9 | 16.0 | 16.2 | · | ·
C[C@H]1CN([C@@H](C)CO)C(=O)Cc2cc(NS(C)(=O)=O)ccc2O[C@H]1CN(C)C(=O)Nc1ccc2c(c1)OCO2 | · | · | · | · | · | 0.1 | · | ·
O=C(O)c1cc(N/N=C/c2ccc3c(c2)OCO3)ccc1Cl | -0.4 | -6.5 | 39.1 | -3.8 | -9.1 | -30.5 | · | ·
O=C(C[C@H]1C[C@@H]2c3cc(NC(=O)C4CCC4)ccc3O[C@@H]2[C@H](CO)O1)NCc1ccccn1 | · | · | · | · | · | 11.2 | · | ·
S=C(Nc1cc(Cl)cc(Cl)c1)NC1CCN(Cc2ccccc2)CC1 | 94.4* | 41.7* | 11.8 | 4.6 | 16.0 | 19.7 | 12.2 | 107.4*
C[C@H]1CCCCO[C@@H](CN(C)Cc2ccc3c(c2)OCO3)[C@@H](C)CN([C@@H](C)CO)C(=O)c2cc(NC(=O)Nc3ccccc3)ccc2O1 | · | · | · | · | · | -2.1 | · | ·
